# Experimental data taken from PubChem BioAssay (NCI).
# The panel holds about 79,000 compounds, 15% with a hit somewhere; the sample as a whole holds those more often. Unmarked numbers belong to inactive results. The source made the active and inactive calls. Cut-off read from the data, not from the text of the source: active = growth inhibition above about 70%; inactive = the rest. Where a SMILES comes first, the peptide text is derived from it. The star is where a group is joined. Cbz = O=C(OCc1ccccc1)*
# Columns and labels:
# [1] = NCI Yeast Anticancer Drug Screen. Data for the rad50 strain (AID 155);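 note: 0% = growth of vehicle-only cultures of the same strain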; settings: S. cerevisiae rad50 strain growth inhibition; at 50.0 µM; hits give high values
# How it was run: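 Compounds were tested on a yeast strain with an engineered DNA damage repair alteration; the reported value is growth inhibition normalised to vehicle treatment.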
# [2] = NCI Yeast Anticancer Drug Screen. Data for the mec2-1 strain (AID 157); settings: S. cerevisiae mec2-1 strain, at 50.0 µM, hits give high values
# How it was run: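 Test agents were screened against the mec2-1 yeast strain, with defined DNA repair or cell cycle alteration. Growth was scored as inhibition against vehicle-only controls.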
# [3] = NCI Yeast Anticancer Drug Screen. Data for the sgs1 mgt1 strain (AID 161);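 note: 0% = growth of cultures given vehicle only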; settings: S. cerevisiae sgs1 mgt1 strain, at 50.0 µM, hits give high values
# How it was run: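 Mutant yeast exposed to compound; growth scored against vehicle-only wells.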
# [4] = NCI Yeast Anticancer Drug Screen. Data for the cln2 rad14 strain (AID 165);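 note: 0% = growth equal to vehicle treated cultures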; settings: S. cerevisiae cln2 rad14 strain, at 50.0 µM, hits give high values
# How it was run: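 Growth of compound-exposed yeast (cln2 rad14 genotype) measured and expressed as inhibition relative to vehicle.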
# [5] = NCI Yeast Anticancer Drug Screen. Data for the bub3 strain (AID 167); settings: S. cerevisiae bub3 mutant strain, at 50.0 µM, hits give high values
# How it was run: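 Growth of a checkpoint-deficient yeast mutant is measured after compound exposure. Values represent inhibition relative to vehicle.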
# [6] = NCI Yeast Anticancer Drug Screen. Data for the mlh1 rad18 strain (AID 175); settings: S. cerevisiae mlh1 rad18 strain growth inhibition; at 50.0 µM; hits give high values
# How it was run: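 In this whole-cell yeast screen, a strain with altered DNA damage repair is challenged with compound, and its growth is measured against matched vehicle-treated controls.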
SMILES,growth inhibition [1],growth inhibition [2] [%],growth inhibition [3],growth inhibition [4] [%],growth inhibition [5] [%],growth inhibition [6] [%]
CC1(C)CC2(C)Sc3ccccc3N2C(=S)N1 (stereo not drawn),-35.6%,-2.15,13.8%,-19.6,-0.75,17.9
Oc1ccc2c(c1)c1ccccc1c1ncccc21,46%,3.4,43.6%,3.7,9.35,49
O=C1CC2C3CC4(OCCO4)C4C3CC2C14 (stereo not drawn),8.25%,2.45,3%,8.65,2.1,5.8
CC(C)=CC1C(C(=O)O)C1(C)C (stereo not drawn),5.55%,-13.2,3.35%,-2.95,8.4,10.2
Cc1ccc(C(C)(CCC(=O)O)c2ccc(C)o2)o1,36.2%,12.2,7.35%,45.2,8.5,25.4
Cc1nn(C(=O)c2ccccc2O)c2c1C(c1ccc(O)cc1)SC(N)=N2 (stereo not drawn),16.1%,1.95,29.4%,1.65,43.6,6.65
O=C(O)NC(c1ccccc1)C(NC(=O)c1ccccc1)c1ccccc1 (stereo not drawn),-0.45%,-4.1,5.75%,7.15,-7.35,31.4
O=C(Nc1ccc(NC(=O)OCc2ccccc2)c(Cl)c1)OCc1ccccc1,20.4%,11.3,6.85%,-26.6,6.3,3
CCNCC(=O)Nc1ccccc1C(=O)OCC,-2.7%,14,0.2%,-22.5,8.6,10.1
Fc1ccccc1CSc1n[nH]c(=S)c2nc[nH]c12,4.05%,8.3,17.8%,-12.3,0.3,12
CC(C)=NOC(C)C(=O)O (stereo not drawn),-11.9%,18.2,-24.4%,10.2,-0.9,-3.15
CC(=O)Nc1nc(C)c(CC/C=C/c2ccc([N+](=O)[O-])cc2)c(=O)[nH]1,4.75%,32.6,-3.8%,2.95,-8.15,-6.1
CC1(C)CC(=O)C(/C=N/C(N)=S)=C(O)C1,-20.3%,-52.1,-13.8%,6.2,-0.85,-31.6
C/C(=N\O)c1cccs1,3.8%,-4.05,-6%,-8.9,-0.25,-1.4
Brc1ccc(N=N/C(=N/Nc2ccccc2)c2ccc(/C=N/Nc3ccccc3)cc2)cc1,45.8%,24.4,14.6%,29.2,15,34.4
O=C(Nc1ccc(C2=NCCN2)c(O)c1)c1ccc(C(=O)Nc2ccc(C3=NCCN3)c(O)c2)cc1,32.6%,3.95,23.2%,36.2,7.5,28.6
COc1cc(C)c(C#N)c(OC)n1,19.4%,-7.8,9.9%,12.9,20.2,14.8
COC(CCCl)c1ccc(C)cc1 (stereo not drawn),-9.4%,-66.4,-24%,3.8,-29.9,1.8
CC(C)CCCC(C)C1CCC2C3CCC4CC(=O)/C(=C\O)CC4(C)C3CCC12C (stereo not drawn),70.3% (active),51.5,79.4% (active),38.6,25.6,67.2

SMILES,growth inhibition [1],growth inhibition [2] [%],growth inhibition [3],growth inhibition [4] [%],growth inhibition [5] [%],growth inhibition [6] [%]
COC1=C(c2c[nH]c3ccc(CC=C(C)C)cc23)C(=O)C(OC)=C(c2c[nH]c3ccc(CC=C(C)C)cc23)C1=O,30.5%,6.5,13.6%,19.4,-1.1,29.6
N#Cc1c(N)nc(Nc2cccc3ccccc23)c(C#N)c1C#N,37.7%,29.7,29.1%,39.9,29.4,36.8
O=S(=O)(O)c1ccc(N/N=C/c2ccccc2)cc1,-9.45%,12.7,12.1%,5.3,-10.2,14.3
COC(=O)/C=C(C)/C=C/c1cc(C(C)=O)c(C)o1,-2.25%,-2.95,7.85%,-12.3,29.6,-7.05
Cc1cc(-c2ccccc2)nc(Nc2cc3ccccc3[nH]2)n1,-8.6%,13.2,-17.6%,0.05,-4.25,0.4
Cc1ccc(S(=O)(=O)OCC(C)C(c2ccccc2)c2ccccc2)cc1 (stereo not drawn),7.45%,1.9,-4.55%,-20.9,-3.3,0.2
C/C=C/C(=O)OCCCCCCCCCCCCCCCCCC,13.7%,-23.8,11.7%,8,15.5,21
O=C(O)CCc1cccc2ccccc12,30.1%,10.8,32.7%,14.4,3.35,35.3
Cc1cc(OCc2ccc3ccccc3c2)ccc1Nc1cc(=O)[nH]c(=O)[nH]1,3.65%,33.6,18.6%,-4.55,33.6,24.4
O=P(c1ccccc1)(c1ccccc1)C(O)c1ccncc1 (stereo not drawn),1.8%,-17.2,-0.15%,10.9,-23,-10.9
CC(O)C(NC(=O)C(Cc1ccc(O)cc1)NC(=O)OCc1ccccc1)C(=O)O (stereo not drawn) (Cbz-Tyr-Thr-OH; configuration not given here),-9.65%,-4.25,-2.05%,-35.8,-4.85,-0.7
CCCCCCC/C=N/Nc1ccc([N+](=O)[O-])cc1[N+](=O)[O-],-3.3%,-16.1,-5.55%,-23.9,1.4,12.9
COC1=CC(=O)C=C(C)C1=O,19.4%,-11.9,-8.1%,29.7,4,2
CCc1ccc(OC(=O)CCl)cc1,-19.4%,9.5,-21.6%,-28.7,-3.4,-42.5
CC(C)CC(NC(=O)C(C)NC(=O)C(NC(=O)OCc1ccccc1)C(C)O)C(=O)NC(CC(C)C)C(=O)NCC(=O)NN (stereo not drawn),12.1%,1.9,0.05%,-0.3,-5.1,-15.6
O=C(OC(=O)c1ccc(Cl)cc1)c1ccc(Cl)cc1,-4.65%,25.9,5.45%,-8.15,-9.2,-7.35
CCOC(=O)C1(C(=O)OCC)CCC(C(OC)OC)C(CC(=O)OC)C1 (stereo not drawn),-2.45%,-15.7,-5.2%,-6.5,26.4,16.4
O=C(O)COc1ccc(I)cc1I,23.3%,-8.05,-4.85%,-37.5,23.6,19.2
COC(=O)CC(=O)/C(=C/C(C/C=C(\C(=O)CC(=O)OC)C(=O)OC)OC)C(=O)OC (stereo not drawn),40.1%,22.8,8.9%,18.8,3.85,32.3
